Assay outcomes: PubChem BioAssay, National Center for Advancing Translational Sciences (NCATS)
TexasRed fluor – Total Fluorescence Counterscreen for Inhibitors of the Interaction of Thyroid Hormone Receptor and Steroid Receptor Coregulator 2; TRb/SRC2 Texas Red total fluorescence interference; Potency, µM (top dose mostly 106 µM); 280,000 tested, 0.29% active; AID 1479, 2009; active means well fitted curve in either direction with a large enough effect; inconclusive means small, poorly fitted or top-dose-only effect
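Human TRβ ligand-binding domain (0.6 uM) and Texas Red SRC2 peptide (20 nM) in Tris buffer with 1 uM T3 and 5% DMSO were incubated with pinned compound for 5 hr at ambient temperature. Total fluorescence was computed as S + 2P (555/632 nm).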
JMJD2E inh – qHTS Assay for Inhibitors of Human Jumonji Domain Containing 2E (JMJD2E); Potency, µM (series often up to 57.1 µM), most hits filed as inhibitors; JMJD2E catalytic domain, FDH-coupled NADH fluorescence (FDH is formaldehyde dehydrogenase); Lysine-specific demethylase 4E (Homo sapiens), B2RXH2; 230,000 tested, 1.6% active; active means well fitted inhibition curve with a large enough effect, not every such curve was filed as active; inconclusive means small, poorly fitted or top-dose-only effect, or another doubt; inactive means no such curve, though single readings can be large or run the other way; further: nearly all actives have a fitted effect of over 50% in size
Coupling enz – qHTS Assay for Inhibitors of Fructose-1,6-bisphosphate Aldolase from Giardia Lamblia: Coupling assay counterscreen; coupling enzyme system counterscreen, AmpLite Red fluorescence; activity change, negative = inhibition, % at 58.2 µM, hits read low; 290,000 tested, 0.67% active; AID 2472, 2010; in the data active means activity change below about -30%
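Coupling enzymes only (glyceraldehyde-3-phosphate) + compound, at 57.5 uM final, 10 min RT; add substrate/coupling/AmpLite Red mix, 20 min RT; fluorescence ex 525/em 598 nm. Actives flag coupling-system interference.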
TRb-SRC2 inh – qHTS for Inhibitors of the Interaction of Thyroid Hormone Receptor and Steroid Receptor Coregulator 2. Thyroid hormone receptor beta (Homo sapiens), P10828. TRbeta-SRC2 peptide binding, fluorescence polarization; receptor liganded with 1 µM T3. Potency, µM (highest dose often 106 µM), usual class: inhibitors. 280,000 tested, 0.065% active. AID 1469, 2008; further: nearly all actives have a fitted effect of over 50% in size
Target sequence (P10828 whole entry, looked up): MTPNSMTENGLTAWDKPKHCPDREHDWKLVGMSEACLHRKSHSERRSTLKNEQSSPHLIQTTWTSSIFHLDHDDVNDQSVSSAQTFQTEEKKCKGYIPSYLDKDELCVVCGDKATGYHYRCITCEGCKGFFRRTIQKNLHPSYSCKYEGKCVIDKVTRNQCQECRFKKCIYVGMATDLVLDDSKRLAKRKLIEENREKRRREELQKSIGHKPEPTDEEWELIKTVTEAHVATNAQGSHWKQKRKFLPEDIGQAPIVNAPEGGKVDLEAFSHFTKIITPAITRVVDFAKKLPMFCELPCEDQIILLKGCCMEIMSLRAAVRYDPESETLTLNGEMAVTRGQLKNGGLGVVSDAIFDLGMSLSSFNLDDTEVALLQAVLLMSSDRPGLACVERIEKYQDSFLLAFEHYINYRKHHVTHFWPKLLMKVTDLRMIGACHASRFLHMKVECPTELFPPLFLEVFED
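Assay buffer: 20 mM Tris-HCl, 100 mM NaCl, 10% glycerol, 1 mM EDTA, 0.01% NP-40, 1 mM DTT, 1 uM T3, 5% DMSO; TRb LBD 0.6 uM, Texas Red SRC2 20 nM; FP after 5 hr.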
HttQ103 aggreg – qHTS Multiplex Assay to Identify Dual Action Probes in a Cell Model of Huntington: Aggregate Formation (GFP). PC12 HttQ103-GFP aggregates, Acumen cytometry, 40 h. Potency, µM (doses to about 46.1 µM), hits mostly inhibitors. 220,000 tested, 1.1% active; further: nearly all actives have a fitted effect of over 60% in size
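PC12 cells stably carrying ecdysone-inducible HTT exon 1 Q103–GFP were induced with tebufenozide (100 nM final) and treated with library compounds in titration. GFP aggregates in lysates were counted by laser scanning cytometry.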
HTT cytoprotect – qHTS Multiplex Assay to Identify Dual Action Probes in a Cell Model of Huntington: Cytoprotection (ATP) | PC12 HTT-Q103 induced, cytoprotection, ATP luminescence, 40 h | 230,000 tested, 0.14% active | Potency, µM (top dose mostly 56.4 µM), most hits filed as activators | AID 1471, 2008; further: nearly all actives have a fitted effect of over 45% in size
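PC12 cells with ecdysone-inducible HTT exon 1 Q103-GFP, induced with 100 nM tebufenozide and co-treated with library compounds in a dose series (1536-well, 1500 cells/well). Cytoprotection read as ATP content by ATPlite luminescence.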
A number is an active result; - = inactive; ? = inconclusive; . = not tested or not shown; ! = not active in a repeat; [ ] = another dose, or the depositor's remark. Only some compounds are listed: those with a hit (about 2% of all), similar ones and a draw of the others. Unless noted, the call rests on the fitted dose curve; in most records, active means well fitted curve in the direction sought with a large enough effect; inconclusive means small, poorly fitted or top-dose-only effect, or another doubt; inactive means no such curve, though single readings can be large; an effect the other way counts as inactive or inconclusive.

SMILES	TexasRed fluor	JMJD2E inh	Coupling enz	TRb-SRC2 inh	HttQ103 aggreg	HTT cytoprotect
COc1cccc(-n2c([S-])c(C(=O)Nc3ccc(S(=O)(=O)N4CCOCC4)cc3)[n+]3cc(C(N)=O)ccc23)c1	-	14.1µM	-	-	-[9.22 µM]	-[10 µM]
COc1cc(OC)cc(C(=O)Nc2ccc(-c3nc4cc(C(C)C)ccc4o3)cc2)c1	-	.	.	-	.	.
CCCC(=O)NC(c1ccc(OC)cc1)c1ccc2cccnc2c1O (centres undefined)	-	22.4µM	-	-	?	-[10 µM]
COc1cccc(N2C(C(C)=O)=NN(c3ccccc3)C2c2ccc(N3CCOCC3)cc2)c1 (centres undefined)	-	-	-	-	11µM	.
COc1cccc(CNc2cccc3cccnc23)c1O	-	-	-57	-	?	-[1.9 µM]
CNC(=S)/N=C/NOCc1ccc(Cl)cc1Cl	-	-	-	-	7.9µM	-[10 µM]
Cc1ccc2c(c1)Oc1ccc([N+](=O)[O-])cc1C(=O)N2	-	-	-	-	-	-
O=c1c2ccccc2sn1-c1ccc(S(=O)(=O)N2CCCC2)cc1	.	?	-	.	-	-[10 µM]
O=C(O)c1c(Cl)c(Cl)c(Cl)c(Cl)c1-c1c2cc(I)c(=O)c(I)c-2oc2c(I)c(O)c(I)cc12	2.82µM[fluorescent]	.	-	5.01µM	-	-
CN1/C(=C\C=C2/C(=O)Oc3ccccc3C2=O)C(C)(C)c2ccccc21	-	-	-	-	7.94µM	.
CCOc1ccc(NC(=O)CCc2nnc3n(C)c(=O)c4sccc4n23)cc1	0.035µM[quencher]	.	.	-	.	.
Cc1ccc2c(c1)Oc1ccc(NC(=O)CCl)cc1C(=O)N2	-	-	-	-	25µM	-[10 µM]
CNc1ccc(Br)cc(C(=O)/C=C/c2ccc(OC)cc2)c1=O	-	25.1µM	-	-	?	.
CN1/C(=C\C=[N+](C)c2ccccc2)C(C)(C)c2ccccc21	-	-	-	-	6.31µM	-
COc1cccc(Cn2c(=O)c(-c3ccc(Cl)cc3)nc3cncnc32)c1	.	.	-	.	.	-
Cc1nc2ccc(NC(=O)N3CCCCC3)cc2nc1C	-	?	-	-	-	-[10 µM]
Cc1cccc(Cn2c(NCCO)nc3c2c(=O)n(C)c(=O)n3C)c1	-	-	-	-	?	-[10 µM]
COC(=O)C[C@H]1c2ccccc2[C@H]2C(=C[C@@H](C)[C@H]3C(=O)N(O)C(=O)[C@H]32)N1C(=O)OC	-[11.2 µM]	-[11.4 µM]	-	-[11.2 µM]	.	-[10 µM]
O=C(NCc1ccccc1Cl)c1cnc(N2CCOCC2)c2ccccc12	-	.	.	-	.	.
O=C(N/N=C1\C/C(=N\NC(=O)c2ccncc2)c2ccccc21)c1ccncc1	-	?	-34	-	?	-
Cc1nn(C)c2c1c(C(F)(F)F)cc(=O)n2C(C)C(=O)NCCc1ccccc1 (centres undefined)	-	.	.	-	.	.
CCN1/C(=C/C(C)=C/c2sc3ccccc3[n+]2CC)Sc2ccccc21	20µM[fluorescent]	-	-	?	1.1µM	-
COc1ccc(/C=C/C(=O)O)cc1	44.7µM![fluorescent]	.	-	25.1µM!	-	-
Oc1c(C(c2cccs2)N2CCN(c3ccccc3)CC2)ccc2cccnc12 (centres undefined)	-	7.94µM	-	-	-	-
O=C(CSc1oc(-c2ccco2)nc1S(=O)(=O)c1ccc(Br)cc1)c1ccc(Cl)cc1	-	.	.	-	.	.
SMILES	TexasRed fluor	JMJD2E inh	Coupling enz	TRb-SRC2 inh	HttQ103 aggreg	HTT cytoprotect
CCOC(=O)C1=C(C)NC2=C(C(=O)CC(C)(C)C2)C1c1cccc(C)n1 (centres undefined)	-	?	-	-	-	-[10 µM]
C/C(CC(=O)N1CCN(C=O)CC1)=N\NC(=O)c1cc2ccccc2cc1O	44.7µM[quencher]	28.2µM	-	-	-	-[10 µM]
Cc1c(C(=O)Nc2ccncc2)sc2nc(-c3ccccc3)cn12	-	?	-	-	?	-[10 µM]
Cc1cccc(C2c3[nH]c4ccccc4c3CCN2Cc2cccn2-c2ncccn2)c1 (centres undefined)	-	31.6µM	-	-	.	.
Nc1nc(SC/C=C\c2ccccc2)c2[nH]cnc2n1	.	.	.	.	.	-[10 µM]
C[Si](C)(C)O[Si](C)(C)O[Si](C)(C)C	-	.	.	-	.	.
O=C(O)CC(CCc1ccccc1)OC1OC(CO)C(O)C(O)C1O (centres undefined)	-	25µM	-	-	-[9.22 µM]	-[10 µM]
COCCNC(=O)CN(C(=O)CCC(=O)Nc1ccccn1)c1ccccc1F	-	-	-	-	0.0045µM	-
Cc1nc(NCc2ccccc2)c2nc(-c3ccccc3)n(CCN3CCCC3)c2n1	-	?	-	-	.	-
CN(Cc1cnccn1)Cc1nc(Cc2ccccc2Cl)no1	-	-	-	-	-[9.22 µM]	-[10 µM]
CC1(C)CC(=O)c2cc(C(=O)NC3CCSC3=O)c(=O)n(-c3ccccc3)c2C1 (centres undefined)	-	-	-	-	-	-
CCc1nc2cc(Cl)c(Cl)cc2[nH]1	-	-	-	-	11µM	-[0.074 µM]
CCN1/C(=C\C(=S)Nc2ccccc2)Sc2ccccc21	-	-	-	-	-[9.22 µM]	-[10 µM]
Cc1c(C(=O)Nc2ccc3c(c2)OCCO3)sc2nc(-c3ccccc3)cn12	-	?	-	-	15.8µM	-[10 µM]
CCN(CC)c1ccc2c(Cl)c(Br)c(=O)oc2c1	-	?	-	-	?	?
CCN(CC)S(=O)(=O)c1ccc(N/N=C/c2cc(OC)ccc2O)nc1	-	13µM	-	-	2.8µM	-[10 µM]
CC(C)C(NC(=O)c1ccc(Cl)cc1)C(=O)NC1=NCCS1 (centres undefined)	-	-	-	-	-	-[10 µM]
COc1cc(C2N=C(N)Nc3nc4ccccc4n32)ccc1OCCC(C)C (centres undefined)	-	.	.	-	.	.
